This is an account of results in PubChem BioAssay (NCATS).

Inconclusive results are not listed. Calls of active or inactive are those of the source. Calls follow the shape of the dose curve; as a rule, active = well fitted cell-killing curve with a large enough effect; inconclusive = small, poorly fitted or top-dose-only effect, or effect the other way; inactive = no such curve, though single readings can be large or run the other way.
Potency is read from the fitted curve at half-maximal effect.

This assay in a line: Quantitative High-Throughput drug screen in 47 multiple myeloma cell lines against the NCATS MIPE library collection: KMS12BM_JCRB cell viability assay (AID 1918971). Also: nearly all actives have a fitted effect of over 35% in size. Particulars: KMS12BM myeloma viability, CellTiter-Glo ATP, 48 h; series mostly up to 45.8 µM; viability, % of DMSO: at the top concentration. The text has this: PI: Beverly A. Mock Ph.D.
Laboratory of Cancer Biology and Genetics,
Center for Cancer Research, National Cancer Institute,
National Institute of Health, Bethesda, Maryland
Drug resistance and disease progression are common in multiple myeloma (MM) patients, underscoring the need for new therapeutic combinations. […] We hypothesized that effective combinations would reduce MYC expression and enhance p16 activity. […] These preclinical data identify potentially useful drug combinations for evaluation in drug-resistant MM and reveal potential mechanisms of combined drug sensitivity.
Described herein is the primary MIPE qHTS used to cherrypick compounds. Validated compounds were then further tested for potential synergistic activiy.
[1] Peat TJ, Gaikwad SM, Dubois W, Gyabaah-Kessie N, Zhang S, Gorjifard S, Phyo Z, Andres M, Hughitt VK, Simpson RM, Miller MA, Girvin AT, Taylor A, Williams D, D'Antonio N, Zhang Y, Rajagopalan A, Flietner E, Wilson K, Zhang X, Shinn P, Klumpp-Thomas C, McKnight C, Itkin Z, Chen L, Kazandijian D, Zhang J, Michalowski AM, Simmons JK, Keats J, Thomas CJ, Mock BA. Drug combinations identified by high-throughput screening promote cell cycle transition and upregulate Smad pathways in myeloma. Cancer Lett. 2023 Aug 1;568:216284. doi: 10.1016/j.canlet.2023.216284. Epub 2023 Jun 24. PMID: 37356470; PMCID: PMC10408729.
SEQUENCE No. (e.g., 1, 2, 3, etc.); […] (e.g., Cells, Incubation, Reagent, etc.); VALUE and DESCRIPTION.
1; Cells; 5 uL; white, solid bottom 1536-well Greiner assay plate.
2; Compounds; 23 nL; Kalypsis pin tool (Wako USA) equipped with a 1536-well pin head to transfer to the assay plates.
3; Incubation; 48 hours; 37C incubation.
4; Reagent;5uL; CellTiter Glo (Promega).
5; Detector; 425V; Luminescence; Viewlux PerkinElmer.
NOTES (numbers refer to Sequence numbers above)
1. The cell-based screening methods employed in this study were like those previously published. Briefly, the corresponding myeloma cell lines were screened in 1,536-well plates with 500 cells, 5-uL per well for inhibition of cell viability (assessed by measuring ATP levels with CellTiterGlo).
2. NCATS MIPE 4.0 library of approved and investigational drugs were added using the Kalypsis pin tool. Wells treated with DMSO only for 100% viability and media only wells for 0% viability were used as controls.
3. The assay plates were covered and incubated for 48 hours in a 37C, 5% CO2 incubator with controlled humidity.
4. After 48 hours, CellTilter-GloTM luminescent substrate mix (Promega) reagent was added to the assay plate and plates we incubated for 5 min at room temperature.
5. Signal was measured as median relative luminescence units on a ViewLux (PerkinElmer) multiplate reader.
[1] Heske CM, Davis MI, Baumgart JT, Wilson K, Gormally MV, Chen L, Zhang X, Ceribelli M, Duveau DY, Guha R, Ferrer M, Arnaldez FI, Ji J, Tran HL, Zhang Y, Mendoza A, Helman LJ, Thomas CJ. Matrix Screen Identifies Synergistic Combination of PARP Inhibitors and Nicotinamide Phosphoribosyltransferase (NAMPT) Inhibitors in Ewing Sarcoma. Clin Cancer Res. 2017 Dec 1;23(23):7301-7311. doi: 10.1158/1078-0432.CCR-17-1121. Epub 2017 Sep 12. PMID: 28899971; PMCID: PMC6636827.
Turning to `N#C[C@H](O[C@@H]1O[C@H](CO[C@@H]2O[C@H](CO)[C@H](O)[C@H](O)[C@H]2O)[C@H](O)[C@H](O)[C@H]1O)c1ccccc1`, the Potency is 20.9 µM (active).

Consider `CC(=O)O[C@@]12CO[C@H]1C[C@H](O)[C@@]1(C)C(=O)[C@H](O)C3=C(C)[C@@H](O)C[C@@](O)([C@@H](OC(=O)c4ccccc4)[C@@H]21)C3(C)C`, for which the Potency was 1.48 µM (active).

Consider `Cc1[nH]nc2ccc(-c3cncc(OC[C@@H](N)Cc4c[nH]c5ccccc45)c3)cc12`, for which the Potency is 2.64 µM (active).

As for `COc1ccc2c(c[n+](C)c3c4cc5c(cc4ccc23)OCO5)c1OC`, the Potency was 3.72 µM (active). Regarding `CC(=O)N(C)c1cccc(-c2ccnc3c(C(=O)c4cccs4)cnn23)c1`, the “viability, % of DMSO” value was 126% (inactive). Take `c1ccc(CCCN2CCN(CCOC(c3ccccc3)c3ccccc3)CC2)cc1`: the Potency is 20.9 µM (active).

With `O=c1[nH]c2ccc(Cl)cc2c(N[C@@H]2CN3CCC2CC3)c1-c1nc2ccccc2[nH]1`, the Potency is 1.66 µM (active). On the same count and under the same terms, the same measure for `CC(C)N(CCNC(=O)CN1CCCC1=O)C(C)C`: 11.8 µM (active); for `CN(C)NC(=O)CCC(=O)O`: 7.43 µM (active). On to `O=C(Oc1ccc([N+](=O)[O-])cc1)N1CCC(C(O)(c2ccc3c(c2)OCO3)c2ccc3c(c2)OCO3)CC1`, for which the “viability, % of DMSO” value was 130% (inactive). In the case of `CC1=C(O)C(=O)C=C2C1=CC=C1[C@@]2(C)CC[C@@]2(C)[C@@H]3C[C@](C)(C(=O)O)CC[C@]3(C)CC[C@]12C`, the Potency was 0.526 µM (active). On the same count and under the same terms, then `CCNC(=O)C[C@@H]1N=C(c2ccc(Cl)cc2)c2cc(OC)ccc2-n2c(C)nnc21`, with 0.235 µM (active). Same read-out and setting: the same measure for `CC(C)(O)C=CC(=O)[C@](C)(O)[C@H]1[C@H](O)C[C@]2(C)[C@@H]3CC=C4[C@@H](C=C(O)C(=O)C4(C)C)[C@]3(C)C(=O)C[C@@]12C`: 1.18 µM (active); for `CCCN1CCO[C@@H]2c3cc(O)ccc3OC[C@@H]21`: 14.8 µM (active). Still for that read-out and setting: the same measure for `CC(N[C@H]1C[C@H]1c1ccccc1)c1ccc2c(c1)OCCO2` (stereo not given in full): 1.87 µM (active). With `Cc1c(C(=O)c2cccc3ccccc23)c2cccc3c2n1[C@H](CN1CCOCC1)CO3`, the Potency is 18.7 µM (active). As to `COc1ccc2c(c1)[C@]13CCCCC1C(C2)N(C)CC3` (stereo not given in full), the “viability, % of DMSO” value is 114% (inactive). On to `CC(O)=C(C#N)C(=O)Nc1cc(Br)ccc1Br`, for which the Potency was 20.9 µM (active).

As to `CC1=NN=C(c2ccc(N)cc2)c2cc3c(cc2C1)OCO3`, the “viability, % of DMSO” value was 126% (inactive). As to `C[C@@]12OC(=O)[C@]1([C@@H](O)[C@@H]1C=CCCC1)NC(=O)[C@H]2CCCl`, the Potency was 0.0235 µM (active). Turning to `CC(C)(C)c1cc(C=C(C#N)C#N)cc(Br)c1O`, the Potency was 16.6 µM (active). The same measure, in the same setting: the same measure for `CN1CCN(c2ccc([N+](=O)[O-])c3no[n+]([O-])c23)CC1`: 18.7 µM (active). `CC(=Cc1csc(C)n1)[C@@H]1C[C@H]2O[C@]2(C)CCC[C@H](C)[C@@H](O)[C@@H](C)C(=O)C(C)(C)[C@@H](O)CC(=O)O1`: the “viability, % of DMSO” value is 71.5% (inactive). As for `Cc1ccccc1-n1c(Cn2cnc3c(N)ncnc32)nc2cccc(C)c2c1=O`, the Potency is 1.48 µM (active). Consider `CN1[C@H]2CC(O)C[C@H]1[C@H]1O[C@H]12` (stereo not given in full), for which the Potency was 18.7 µM (active). Regarding `O=C(O)CNC(=O)c1c(O)c2ccccc2n(Cc2ccccc2)c1=O`, the “viability, % of DMSO” value was 117% (inactive). Consider `C[C@]12CCC(=O)C(O)=C1CC[C@@H]1[C@H]3CCC(=O)[C@@]3(C)CC[C@@H]12`, for which the Potency was 20.9 µM (active).

As to `CO[C@H]1CCC(O[C@H]2C[C@H]([C@]3(C)CC[C@]4(C[C@H](O)[C@@H](C)[C@@H]([C@@H](C)C=C(C)C(=O)[C@H](C)C[C@H](C)C(=O)O)O4)O3)O[C@]3(O[C@@H]([C@H]4O[C@@](O)(CO)[C@H](C)C[C@H]4C)C[C@H]3C)[C@H]2C)O[C@H]1C` (stereo not given in full), the Potency is 0.0833 µM (active). The same measure, in the same setting: then `Cc1c(C(=O)Nc2cccc(C(F)(F)F)c2)cc(-c2ccccc2)n1CCCN1CCOCC1`, with 13.2 µM (active); and `C[C@@H]1CC[C@@]2(OC1)O[C@H]1C[C@H]3[C@@H]4CC=C5C[C@@H](O[C@@H]6O[C@H](CO)[C@@H](O[C@@H]7O[C@@H](C)[C@H](O)[C@@H](O)[C@@H]7O)[C@H](O)[C@@H]6O[C@@H]6O[C@@H](C)[C@H](O)[C@@H](O)[C@@H]6O)CC[C@]5(C)[C@@H]4CC[C@]3(C)[C@@H]1[C@H]2C`, with 2.64 µM (active); and `COc1cc([C@@H]2c3cc4c(cc3[C@@H](O)C3COC(=O)C32)OCO4)cc(OC)c1O` (stereo not given in full), with 0.0418 µM (active). Turning to `COc1ccc(C(=O)c2c(C)n(CCN3CCOCC3)c3cc(I)ccc23)cc1`, the Potency is 23.5 µM (active). Take `CCN1CCN(C(=O)Cc2ccc(Nc3ncc(F)c(Nc4ccc(C(=O)Nc5ccccc5Cl)cc4)n3)cc2)CC1`: the Potency was 7.43 µM (active). The same measure, in the same setting: then `COc1ccc(N(C(=O)Oc2c(C)cccc2C)c2ccnc(Nc3ccc(N4CCN(C)CC4)cc3)n2)c(OC)c1`, with 1.48 µM (active). Same read-out and setting: then `C=CCON=C(C[C@H]1O[C@@H]2O[C@]3(C)CC[C@@H]4[C@H](C)CC[C@@H]([C@H]1C)[C@@]24OO3)[C@H]1O[C@@H]2O[C@]3(C)CC[C@H]4[C@H](C)CC[C@@H]([C@@H]1C)[C@@]24OO3`, with 0.148 µM (active); and `C=C1C[C@H]2[C@H]3CCC(=O)[C@@]3(C)CC[C@@H]2[C@@]2(C)C=CC(=O)C=C12`, with 20.9 µM (active). Same read-out and setting: the same measure for `O=[N+]([O-])c1ncc[nH]1`: 16.6 µM (active); for `C=C[C@@H]1CN2CCC1C[C@@H]2[C@@H](O)c1ccnc2ccccc12` (stereo not given in full): 23.5 µM (active); for `COc1ccc2c(c1)CN(C)CC2c1ccc(Cl)c(Cl)c1` (stereo not given): 20.9 µM (active). On to `N=c1c2c(-c3ccccc3)c(-c3ccccc3)n(Cc3ccccc3)c2ncn1C1CCC(O)CC1` (stereo not given), for which the Potency is 6.62 µM (active).
